The campaign covered roughly 65,000 compounds. About 2,100 (3.2%) showed an effect of 50% or more. The median lay at about -52%. The list comes from a sample in which strong results are over-represented; it also holds similar structures and randomly drawn compounds.
These molecules were tested on Plasmodium falciparum (assay: Screen against P. falciparum Asexual Blood Stage (ABS), at 5uM). Settings: tested at 5 uM.
Format: functional, Dd2

Row | SMILES | INHIBITION [%]
1 | O=C1C[C@H]2[C@@H](CCN2Cc2ccccn2)N1Cc1cccnc1 | -99.2
2 | CC[C@H](C)[C@@H](CO)NC(C)Cc1ccc(F)cc1 (stereo not given in full) | 41.2
3 | O=C(c1ccc(-n2cccn2)nc1)N1CCC(c2ccc(O)cc2)CC1 | 75.1
4 | Cc1cc(C)c2[nH]c(C)c(CC(=O)N(C)CCN(C)C)c2c1 | 61.9
5 | O=C1[C@H]2CN(Cc3ccccc3)C[C@H]2CN1c1cncnc1 | -76.5
6 | Cc1ccccc1CC(=O)N1C[C@@H](O)[C@H](N2CCOCC2)C1 | -16.5
7 | O=C(c1ccco1)N1CCN2C[C@H](OCc3cccnc3)C[C@H]2C1 | -180
8 | COc1ccc(-n2cccn2)c(CN2CCOCC(CN(C)C)C2)c1 (stereo not given) | 78.4
9 | CC(C)c1nc(CN2CCN(C(=O)Cc3ccccc3Cl)CC2)no1 | 10.3
10 | CN(C)c1cc(C2CCCNC2)ccn1 (stereo not given) | -11.8
11 | Cn1cc(C(=O)NCc2cncc3c2CCNC3)cn1 | -118
12 | O=S(=O)(C1CC1)N1CCC2(CC1)CN(Cc1ccccn1)CCO2 | -110
13 | O=C1NC[C@H]2CN(Cc3nccs3)CCN12 | -41.7
14 | CCc1ncc(CN(CCc2ccccc2)Cc2cccs2)cn1 | -80.9
15 | Cc1ccc(CN(CCN(C)C)Cc2c(C)nc3sccn23)o1 | 84.6
16 | c1coc(-c2nc(CNC3CCC4(CCNCC4)CC3)no2)c1 | 73.4
17 | CN(C)Cc1cncc2c1CCN(C1CCOCC1)C2 | -179
18 | O=S(=O)(NC1CCC12CCN(CC1CC1)CC2)c1ccccc1 (stereo not given) | 71.2
19 | CC(NC1(CNS(=O)(=O)N(C)C)CCCC1)c1ccccc1 (stereo not given) | 78.7
20 | CN1CCN(Cc2ccncc2)Cc2cccnc21 | -190
21 | CSc1nccc(N2CCC3(CCCN(CC4CC4)C3)C2)n1 (stereo not given) | -48.7
22 | CCN1CCOCC2(C1)CN(C(=O)c1c(C)noc1C)CCO2 (stereo not given) | -31
23 | CCc1ccc(C2c3nc[nH]c3CCN2Cc2nccn2CC)nc1 (stereo not given) | 90.1
24 | Cc1cccc2[nH]c(-c3cn(C4CCNCC4)nn3)nc12 | 73.5

Row | SMILES | INHIBITION [%]
25 | COCCN1CCN(Cc2ccncc2)c2ncccc2C1 | 6.88
26 | CCc1ccc(CNCC2CCN(CCO)CC2)cc1 | 84.2
27 | CN1CCCC(CNS(=O)(=O)N2CCc3ccccc3C2)C1 (stereo not given) | 77.4
28 | CN(C)C(=O)CN1C[C@@H]2OCCN(c3ncc(F)cn3)[C@@H]2C1 | -196
29 | O=C(c1ccnnc1)N1CCN2C[C@H](Oc3cccnc3)C[C@H]2C1 | 5.43
30 | C1CCC(c2nc3c(c(N4CCN5CCCC5C4)n2)CCNCC3)C1 (stereo not given) | 77.4
31 | Fc1cnccc1CN1CCC2(CCNCC2)C1 | -66.9
32 | CC(C)c1ocnc1C(=O)N1CCC2(CC1)OCCO2 | -39.3
33 | COc1cnc(N2CC(N3CCOCC3)C2)nc1-c1ccnn1C | 75.3
34 | O=S1(=O)CCC(n2cc(C3=CCN(CCn4cccc4)CC3)cn2)C1 (stereo not given) | -22.4
35 | COCCN1CCN(Cc2ccoc2)Cc2cccnc21 | 21
36 | Cc1cccc(CN2CCN3C(=O)NC[C@H]3C2)n1 | -4.56
37 | CC(=O)N1CCN([C@@H]2CN(C(=O)Cc3ccccc3C)C[C@H]2O)CC1 | -146
38 | Cc1ccc(CN2CCC3(CC2)C(=O)Nc2ccccc23)s1 | 46.9
39 | O=S(=O)(NC[C@H]1C[C@@H]2CCN1C[C@@H]2CN1CCCC1)c1ccc(Cl)cc1 | 89.4
40 | Cc1cc(CN2C[C@@H]3CN(C(=O)c4ccsc4)CCO[C@@H]3C2)no1 | -12.1
41 | Clc1cc(Cl)cc(CN2CCC(NCc3ncc[nH]3)CC2)c1 | 84.7
42 | COc1ccccc1C(C)(C)NCc1ccc(C)o1 | 77.9
43 | O=C(c1[nH]nc(C2CC2)c1Cl)N1CCN(S(=O)(=O)c2ccccc2)CC1 | 75.8
44 | CCS(=O)(=O)N1CCN(CCOC)c2ncccc2C1 | -58.7
45 | CCOC[C@@H]1CC[C@H]2[C@H](CCN2Cc2c(C)noc2C)O1 | -96.4
46 | CS(=O)(=O)c1ccc(CC(=O)N2CCN3CCNC(=O)C3C2)cc1 (stereo not given) | -50.4
47 | CCCOc1ccc2ccccc2c1CN1CC[C@@]2(O)CCNC[C@H]2C1 | 93.2
48 | O=C1CC2(CCN(Cc3cccnc3)C2)CN1c1cccc(F)c1 (stereo not given) | -34.7

Row | SMILES | INHIBITION [%]
49 | CCN(CC)CCNS(=O)(=O)c1cccc(CSC)c1 | 83.4
50 | Cn1cc(C2SCC(=O)Nc3c2c(=O)[nH]n3C2CCOCC2)cn1 (stereo not given) | -57.4
51 | COc1ccccc1C1SCC(=O)Nc2n[nH]cc21 (stereo not given) | -117
52 | O=C1C[C@@H]2CC[C@H](CN1)N2C1CSCCSC1 | -45.6
53 | Cc1ccc(CCN[C@@H]2c3ccccc3C3(CCNCC3)[C@H]2O)s1 | 87.1
54 | Cn1cc(CN2CCCC(CCc3ccc(F)cc3F)C2)cn1 (stereo not given) | 89.3
55 | Cc1cccc2cc(CN3CCCN4CCC[C@H]4C3)c(=O)[nH]c12 | -45.3
56 | COc1ccc(C2SCC(=O)Nc3ccsc32)cc1 (stereo not given) | -71.1
57 | O=C(N1CCOCC1)N1CCCC2(CCCNC2)C1 (stereo not given) | -45.8
58 | CC(C)C1CCCN1C(=O)c1ccc(-n2ncc(C#N)c2N)cc1 (stereo not given) | 71.4
59 | O=C(COc1ccccc1)N1C[C@@H](O)[C@H](N2CCCC2)C1 | -15.5
60 | CC(C)NC(=O)c1ccc2c(c1)C1(CCN(C)CC1)C(=O)N2 | -37.9
61 | O=C(Cc1cccnc1)N1CCC2(CC1)CCN(C1CCOC1)C2 (stereo not given) | -58.9
62 | Cn1c(CN2CCCCC2)cc(=O)c(O)c1CN1CCCCC1 | 81.8
63 | CNCCc1nc2cc(F)ccc2[nH]1 | -61.7
64 | CC(C)N1[C@H](CN2CCCC2)C[C@@H]2CN(Cc3ccoc3)CC[C@@H]21 | 76.2
65 | O=C(Nc1ccccc1)C1=NOC2(CCCNC2)C1 (stereo not given) | -22.7
66 | CCC12CN3CC(C)(CN(C1)C3c1[nH]c(=O)[nH]c(=O)c1C)C2=O (stereo not given) | -51.4
67 | O=C(Nc1ccc(F)cc1)N1CCC(CO)(Nc2ccccc2)CC1 | -40.85
68 | CC(C)(C)c1nccc(C2(c3ccccc3Cl)CCNCC2)n1 | 76.1
69 | Fc1ccc(CNC2CCN(CCc3ccncc3)CC2)cc1F | 89.8
70 | Cc1cc(C)nc(Nc2ccc(C3CCCCN3)cn2)n1 (stereo not given) | -64.1
71 | CN(C)C[C@@H]1CN(C2CCN(c3ccccc3Cl)CC2)C[C@@H]1CO | 74
72 | c1ccc(CO[C@@H]2CN(Cc3cccnc3)[C@@H]3COC[C@@H]32)nc1 | -165

Row | SMILES | INHIBITION [%]
73 | O=C([C@@H]1Cc2[nH]cnc2CN1Cc1cc2ccccc2o1)N1CCCC1 | 95
74 | CN(C)CCCn1ccnc1C1CCCN(c2ncc(Cl)cc2F)C1 (stereo not given) | 84.4
75 | c1ccc(CN2C[C@@H]3COC[C@]3(COCc3ccncc3)C2)nc1 | -47.9
76 | CCC1CNCc2cc3c(OC)ccc(OC)c3nc2O1 (stereo not given) | -11
77 | CN1CCC2(CCCN(c3nccc(C(F)(F)F)n3)C2)CC1 | 79.4
78 | COc1cc(C2(C(=O)NCCn3ccnc3)CCCC2)ccc1C | 50
79 | O=C(Nc1cccnc1)[C@H]1CO[C@H]2CCNC[C@H]2C1 | -181
80 | COc1cc(CNCC(O)c2cccc(F)c2)cc2c1OCO2 (stereo not given) | 92.4
81 | COCCNC1(c2ccc(Cl)cc2)CCOCC1 | 65.6
82 | CN(C)Cc1cncc2c1CCN(CC(=O)N(C)C)C2 | -114
83 | CC(C)(O)CNc1ccc(C#N)c(C(F)(F)F)c1 | -74.3
84 | Cc1cc(CN2CC[C@H]3C[C@H](c4nccs4)O[C@@H]3C2)no1 | -108
85 | O=C(Cc1ccncc1)N1C[C@@H]2CC[C@H]1CN(Cc1cccnc1)C2 | 10.9
86 | c1cnc(N2CCN3C[C@H](Oc4cncnc4)C[C@H]3C2)nc1 | -102
87 | O[C@]12CCNC[C@H]1CN(c1ccnc3ccccc13)CC2 | 92
88 | CN1CCCN(C(=O)c2ccnn2-c2ccc3ccccn23)CC1 | 70.8
89 | CCCC(=O)N1CCC2(CC1)OCCO2 | -40.8
90 | Cc1ccnc(OC[C@@]23CCO[C@@H]2CCN(C2CCC2)C3)n1 | -9.15
91 | CCCc1cc(N2CCC(NCCc3ccc(O)cc3)CC2)nc(C)n1 | 82.1
92 | COCCn1cc(C(=O)Nc2nc3c(s2)CCC3)c2ccccc21 | -78.7
93 | c1cncc(OC[C@]23COC[C@H]2CN(C2CCC2)C3)c1 | -4.29
94 | CN(Cc1cccc(F)c1)C(=O)CN1CCCC1CCc1ccccc1 (stereo not given) | 75
95 | CNC(=O)[C@H]1C[C@@H]2CN(C(=O)c3ccncc3F)C[C@@H]2N1C | -96.9
96 | O=C(Cc1ccccn1)N1CCN2C[C@H](OCCN3CCCC3)C[C@H]2C1 | 2.21

Row | SMILES | INHIBITION [%]
97 | O=C1CCSCC(C(=O)N2CCC3(CC2)OCCO3)N1 (stereo not given) | -78
98 | CCS(=O)(=O)N1CC[C@H](OC)[C@H]2CN(Cc3ccncc3)C[C@H]21 | -64.4
99 | CC(C)(C)n1ncc2c1NC(=O)CSC2c1ccc2c(c1)OCO2 (stereo not given) | -138
100 | CN1CCN(Cc2cccnc2)Cc2cccnc21 | -65.7
101 | Cn1cc(CN2CCCC(CCc3ccc(F)cc3)C2)cn1 (stereo not given) | 74.7
102 | O=C1CC[C@@H]2[C@@H](CCN2Cc2ccncc2)N1c1ccccc1 | -11.8
103 | Cc1cnc(N2CCC3(CC2)CN(Cc2cccs2)CCO3)nc1 | -35.2
104 | CC(C)OCCN(C)CC(c1cccs1)N1CCOCC1 (stereo not given) | 79.9
105 | CCOc1ccc(CNCCCn2ccnc2)cc1Cl | 87.7
106 | Cc1cnc(N2CC[C@H]3[C@H](C[C@@H](CN(C)C)N3C)C2)nc1 | -51.8
107 | Cc1ccc2c(c1)C(NC(C)C)CC21CCNCC1 (stereo not given) | -41.2
108 | CC(C)(C)C(=O)N1C[C@H](c2ccsc2)[C@H]2CN(C3CCCCC3)CC[C@H]21 | 77.3
109 | COCCN(C)C[C@@H]1CCC[C@@H]2CN(Cc3ccc(OC)nc3)C[C@@H]21 | 79.6
110 | O=C(c1ccc(Cn2ccccc2=O)o1)N1CCC2(CC1)OCCO2 | 1.12
111 | O=C(NCc1cccnc1)C1=NOC2(CCCN(CCO)C2)C1 (stereo not given) | -58.4
112 | CN1CCN(c2ccccc2CNC(=O)Cc2cccc(F)c2)CC1 | 77.4
113 | COc1cccc(C2=CCN(CCN3CCOC3=O)CC2)c1 | -8.54
114 | COCCNC(=O)c1cn(C(C)(C)C)c2ncccc12 | -129
115 | Cc1cccc(-c2ncc(CNC(C)Cc3ncccc3C)cn2)c1 (stereo not given) | -7.12
116 | COCC(C)NC(=O)c1cn(C(C)(C)C)c2ncccc12 (stereo not given) | -120
117 | CC(C)c1ccc(CN2C(=O)C3(CCNCC3)Nc3ccccc32)cc1 | 82
118 | NCC1(c2cccc(C(F)(F)F)c2)CCOCC1 | 69.9
119 | Cc1cccc(CN2C(=O)CCC23CCNCC3)n1 | -102
120 | FC(F)CNc1cnc(C2CCNCC2)cn1 | -139
